Screening results as filed in PubChem BioAssay.
Only some compounds are listed: those with a hit (about 12% of all), similar ones and a draw of the others.
Sfp inh: inhibitors of Bacillus subtilis Sfp phosphopantetheinyl transferase. Q9F4F7. Biochemical Sfp PPTase activity, qHTS. Potency, µM, for inactives: largest response in the series, negative = inhibition, most hits filed as inhibitors. hit rate 3.5% among 310,000. AID 1490;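 further: the enzyme is Sfp with the accession as filed and its product quenches rhodamine fluorescence; 0% = enzyme reaction without inhibitor and -100% = no enzyme wells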
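Sfp 15 nM + cpd, 15 min RT; start w/ rhodamine-CoA 5 uM, BHQ-2-YbbR 12.5 uM (final); 50 mM Hepes pH 7.6, 10 mM MgCl2, 0.01% NP-40, 0.01% BSA; read 525/598 nm at 0 and 30 min.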
HP1b chromo inh: inhibitors of HP1-beta chromodomain binding to methylated histone tails; P83916; AlphaScreen HP1-beta / biotin-H3K9me3 peptide binding; Potency, µM (top dose mostly 114 µM), for the others: at the top dose activity change, negative = inhibition, hits mostly inhibitors; hit rate 0.56% among 390,000; AID 540317; further: nearly all actives have a fitted effect of over 70% in size
Target sequence (P83916 whole entry, looked up): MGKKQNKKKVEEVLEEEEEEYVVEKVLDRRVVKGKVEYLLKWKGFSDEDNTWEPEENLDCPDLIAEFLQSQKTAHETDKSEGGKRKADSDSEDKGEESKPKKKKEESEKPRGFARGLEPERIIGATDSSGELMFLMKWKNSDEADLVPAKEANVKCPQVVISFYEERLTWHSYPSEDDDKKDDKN
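HP1-beta protein (50 nM final) preincubated 30 min at room temperature with biotinylated H3(1-18)K9me3 peptide (50 nM) in PBS pH 7.4, 0.01% Tween-20, then compound added for 30 min. AlphaScreen streptavidin donor/nickel chelate acceptor beads (10 ug/mL final), 30 min dark, luminescence read.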
BAZ2B block: blocks human BAZ2B. AlphaScreen BAZ2B-H3K14Ac peptide displacement. Q9UIF8. hit rate 4.4% among 360,000. Potency, µM (top dose mostly 114 µM), inactives show at the highest dose activity change, negative = inhibition, most hits filed as inhibitors; further: on the % scale 0 is the no-effect control and ±100 the full control effect; nearly all actives have a fitted effect of over 60% in size
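Protein-peptide AlphaScreen: BAZ2B 50 nM, b-H3K14Ac 50 nM, 1x PBS pH 7.4 + 0.01% Tween-20. Preincubation 30 min RT; cpd 30 min RT (top 110 uM); beads 20 min RT, light-protected.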
G9a block: blocks human histone lysine methyltransferase G9a. G9a H3K9 monomethylation, AlphaScreen, 2 h. Potency, µM (series often up to 102 µM), for inactives: top-dose activity, negative = inhibition, usual class: inhibitors. hit rate 8.8% among 350,000; further: on the % scale 0 is the no-effect control and ±100 the full control effect; nearly all actives have a fitted effect of over 75% in size
Target sequence (Q96KQ7 913-1193 limits assumed): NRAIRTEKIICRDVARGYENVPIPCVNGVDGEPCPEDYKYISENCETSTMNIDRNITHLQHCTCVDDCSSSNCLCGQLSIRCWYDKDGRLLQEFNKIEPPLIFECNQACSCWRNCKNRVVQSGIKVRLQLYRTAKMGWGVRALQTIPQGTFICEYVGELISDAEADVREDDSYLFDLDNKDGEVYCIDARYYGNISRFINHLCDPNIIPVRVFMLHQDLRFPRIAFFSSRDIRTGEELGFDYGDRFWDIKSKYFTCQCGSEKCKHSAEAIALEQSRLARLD
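Readings reflect AlphaScreen signal from monomethyl-H3K9 antibody detection. HMT at 20 nM; substrate b-H3K9 500 nM; cofactor SAM 20 uM; 2 h RT reaction; compounds tested as titrations in qHTS with 15 min preincubation.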
JMJD2A Tudor: blocks the human JMJD2A Tudor domain; Potency, µM (series often up to 114 µM), without a hit: at the top dose activity change, negative = inhibition, actives largely listed as inhibitors; AID 504339; hit rate 4.4% among 390,000; AlphaScreen JMJD2A-Tudor / H3K4me3 peptide binding; O75164; further: on the % scale 0 is the no-effect control and ±100 the full control effect; nearly all actives have a fitted effect of over 50% in size
Active calls of the source: *; ? = inconclusive; . = no result shown; [ ] = another dose, or the depositor's remark. The call rests on the fitted dose curve; in most records, active means well fitted curve in the direction sought with a large enough effect; inconclusive means small, poorly fitted or top-dose-only effect, or another doubt; inactive means no such curve, though single readings can be large; an effect the other way counts as inactive or inconclusive. Potency means the concentration at half of the fitted maximal effect.

SMILES	Sfp inh	HP1b chromo inh	BAZ2B block	G9a block	JMJD2A Tudor
CCOc1cc(CNCCc2ccc(S(N)(=O)=O)cc2)ccc1OCc1ccc(Cl)cc1	8.9µM*	10%	4%[57.1 µM]	10%	-21%
O=C1CCC2S/C(=C/Nc3ccc(C(F)(F)F)cc3)C(=O)N12 (centres undefined)	22µM*	-15%	?	?	-14%[11.4 µM]
O=C(CSc1nnc(-c2ccc(S(=O)(=O)N3CCCC3)cc2)o1)NCc1ccco1	?	46%	50µM*	?	-28%
CC(=N\NC(=O)c1ccccc1)/C(=N/O)C(=O)Nc1ccccc1	4%	47%	56µM*	24%	-10%
CC12CS(=O)(=O)CC1SC(=S)N2c1ccccn1 (centres undefined)	-2%	22%	-19%	-26%	-11%
Cc1ccc(NC(=O)COC(=O)CCC(=O)c2ccc(C(C)(C)C)cc2)c([N+](=O)[O-])c1	-8%	?	?	11µM*	?
Oc1ccc(Cl)cc1/C=N/c1nccs1	?	23%	?	?	-18%
CCCC(=O)Nc1ccc(N2CCN(C(=O)CCC)CC2)cc1	8%	11%	-5%	50µM*	-20%
COc1ccc(-c2cc(C(=O)Nc3cc(C)n(Cc4ccc(Cl)cc4)n3)no2)cc1OC	71µM*	12%	-1%	-31%[59 µM]	-6%
COc1cccc(/C(O)=C2/C(=O)C(=O)N(c3cc(C)on3)C2c2cccs2)c1 (centres undefined)	13%	48%	-8%	-2%[12.7 µM]	?
CCOC(=O)c1c(C)n(-c2ccccc2)c2ccc(OC(=O)c3ccccc3NC(=O)C(C)(C)C)cc12	.	12%	-17%	-35%[59 µM]	-20%
Cc1cc(NC(=O)c2cc(-c3cccnc3)nc3c(C)c(C)ccc23)no1	-6%	11%	-24%	-6%[59 µM]	?
O=C(COC(=O)c1ccc[nH]c1=O)Nc1cc(S(=O)(=O)N2CCCCC2)ccc1Cl	6%	39%	15%	-41%	89µM*
COc1cc2c(C#N)c(N3CCc4ccccc4C3)nc(N)c2c(N)n1	35µM*	-21%	?	-3%[12.7 µM]	4.5µM*
COc1ccc(-n2c(O)c(C=Nc3ccccc3)c3ccccc3c2=O)cc1	2%	61%	-18%	-42%	-8%
c1ccc2c(CCc3ccncc3)cccc2c1	.	74%	.	.	3%
COc1ccc(Cl)cc1NC(=S)NNC(=O)CC(C)C	23%	8%	-3%	25%[12.7 µM]	-22%
CCc1nnc(NC(=O)CN2CCN(c3ccccc3F)CC2)s1	-1%	45%	-36%	50µM*	-30%
COc1ccc(Cn2c(O)cc(=O)[nH]c2=O)cc1	45µM*	46%	-6%	10µM*	-25%
COc1cc(C(=O)Nc2cc(C)ccc2OCc2cc(=O)n3cc(C)sc3n2)cc(OC)c1OC	.	26%[57 µM]	11%	9%[59 µM]	-6%
CC(C)(C)c1n[nH]c(=S)n(/N=C/c2cccs2)c1=O	8%	40%	-3%	-11%[59 µM]	-8%
O=C(Nc1ccccc1)[C@@H]1CC=C[C@@H]2CCN(C3CCCCC3)C(=O)[C@@H]21	.	29%	.	.	-11%
COc1ccccc1NC(=S)Nc1ccccc1F	-18%	34%	6%	?	4%
CCCCOc1ccc(C(=O)Nc2ccc(S(=O)(=O)Nc3onc(C)c3C)cc2)cc1	24%	.	-33%	-14%	.
O=C(C1CCN(CCCc2ccccc2)CC1)N1CCCCC1	6%	?	?	20µM*	0.89µM*
SMILES	Sfp inh	HP1b chromo inh	BAZ2B block	G9a block	JMJD2A Tudor
Cc1ccc(/C=C/C(=O)Nc2nn[nH]n2)o1	-90%	-21%	35µM*	?	35µM*
Cn1nc(C(=O)N2CCN(c3ccc(F)cc3)CC2)c2c1-c1ccccc1S(=O)(=O)C2	11%	13%	-25%	11%	-8%
CCN1CCN(C(=O)Nc2cc(Cl)ccc2OC)CC1	20%	19%	-15%	50µM*	-5%
COc1ccc(CN2C(=O)c3oc4ccccc4c(=O)c3C2c2ccc(O)c(OC)c2)cc1 (centres undefined)	8%	23%	-17%	24%	-10%
COC(=O)C1=C(C)N(c2ccc(C)c(C)c2)/C(=C/c2ccc(O)cc2)C1=O	-5%	5%	1%	?	-29%
Cc1cc(=O)n2nc(-c3ccccc3)sc2c1C#N	11%	-4%	17%	18%	?
Cc1ccc(-c2cc(C(=O)N/N=C/c3ccc(F)cc3)n[nH]2)o1	5%	9%	-1%	-13%	-14%
COc1ccc(N2CCN(C(=O)C(Cc3ccccc3)n3cccc3)CC2)cc1 (centres undefined)	12%	?	28µM*	40µM*	56µM*
CCOc1ccc(N(CC(=O)Nc2cccc(C)c2)S(C)(=O)=O)cc1	3%	17%	?	.	-2%
O=C(/C=C/c1ccco1)N1CCc2ccccc21	?	7%	.	40µM*	-18%
CCCN1C(=O)/C(=C/c2c(NCCCOCC)nc3c(C)cccn3c2=O)SC1=S	-5%	32%	6%	-37%[59 µM]	-4%
COc1ccccc1NC(=O)Nc1ccc(CC#N)cc1	4%	35%	-2%	1%	8%
Cc1[nH]c2ccccc2c1NC(=O)CN1CCN(Cc2ccc3c(c2)OCO3)CC1	10%	.	-7%	56µM*	.
C=CCN1C(=O)/C(=C/c2ccsc2)SC1=S	-3%	14%	-15%	-45%	-22%
CC(=O)N1[C@H](Cc2ccccc2)C=C[C@]1(C)C(=O)O	25%	.	.	.	.
CCOc1cccc(C2CC(=O)Nc3cc(OC)c(OC)cc32)c1 (centres undefined)	8%	49%	?	-2%[59 µM]	-19%
COc1cccc(NC(=O)Nc2cccc(C(=O)O)c2)c1	13%	46%	1%	12%	2%
COc1ccc(N/N=C(/C(C)=O)N2CCCc3ccccc32)cc1	-23%	?	?	.	35µM*
CC(C)(NO)/C(=N\O)c1ccccc1	-7%	71µM*	40µM*	10µM*	13µM*
CS(=O)(=O)N(CC(=O)NCc1ccccn1)Cc1ccc(Cl)cc1	2%	29%	?	?	11µM*
CCCn1c(=S)[nH]c2cc(OC)c(OC)cc2c1=O	2%	23%	0%	-40%[59 µM]	-14%
CCOCCCNC(=S)NCCCNc1nc2c(C)c(C)ccc2cc1C#N	?	26%	-3%	56µM*	-9%
